Most compounds without a hit are left out; they make up all but 2.4% or so of the library.
MEKK3 PB1 HTS: MEKK3-MEK5 PB1 interaction, increase or decrease; Q99759; bead-based flow cytometry, Alexa488-MEK5 binding to MEKK3; actives lie on both sides; 0 = blocked by unlabeled MEK5, 100 = vehicle; binding response (% of control), % at 10 µM; hit rate 1.4% among 290,000; AID 1529;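 active = binding response more than 3 SD above or below the average of its plate-row segment, actives on both sides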;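 note: Alexa488 bead fluorescence after subtracting the streptavidin-only scavenger bead signal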
Pf gametocyte: inhibitors of late stage P. falciparum gametocyte viability; hit rate 0.065% among 150,000; inhibition, % at 10.9 µM; P. falciparum stage V gametocytes, ATP luminescence, 24 h;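 active = inhibition above the mean plus 3 SD of compounds within the control limits, set per campaign, cut at about 38% in these data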;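 note: 0% = DMSO wells and 100% = medium only without gametocytes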
Arbovirus anti: antivirals against arbovirus infection; arbovirus infection cell-based antiviral screen; inhibition, % at 10 µM; hit rate 0.37% among 200,000; in the data active = inhibition above about 30%
MEKK2 mut-MEK5: signal of MEK5 binding to mutant human MEKK2 PB1 domain; bead flow cytometry, Alexa488-MEK5 binding to MEKK2 mutant; percent response, % at 10 µM; hit rate 0.35% among 290,000; AID 1530; in the data active = percent response above about 24%, passing the limit was not always enough
MEKK2 WT-MEK5: raises or lowers MEK5 binding to wildtype human MEKK2 PB1 domain; hit rate 1.1% among 290,000; bead flow cytometry, Alexa488-MEK5 binding to MEKK2 WT; actives lie on both sides; Q9Y2U5; binding response (% of control), % at 10 µM; in the data active = binding response below about 67% or above about 130%
* hit, by the source's call; . = no result shown; [ ] = dose if it differs, or a comment.

SMILES	MEKK3 PB1 HTS	Pf gametocyte	Arbovirus anti	MEKK2 mut-MEK5	MEKK2 WT-MEK5
O=C(c1coc(=O)c(Br)c1)N1CCCc2ccccc21	97	.	32*	-4	96
Brc1ccccc1-c1nnc(SCc2nc3ccccc3s2)o1	100	3	34*	-2	100
CCn1c(COc2cccc3ccccc23)nnc1SCC(=O)OC1CCCCC1	103	6	34*	-1	96
CCOC(=O)/C(N=Nc1c(C)n(C)n(-c2ccccc2)c1=O)=C(\C)O	105	65*	-2	19	133
Cc1cc2nc(=O)c(/C=C3\C=Nc4ccccc43)c(N)n2o1	103	6	.	6	97
CCCN(CCC)C(=O)CSc1nc2c(sc(=S)n2-c2ccc(OCC)cc2)c(=O)[nH]1	107	4	42*	8	108
Cc1cnc(NC(=O)CSc2nnc(N)s2)s1	106	2	7	4	-8.0*
Cn1c(=O)c(=O)n(C)c2cc(N3CCCC3)c(NS(=O)(=O)c3ccc(Cl)cc3)cc21	97	.	.	0	93
CC(C)Cc1csc(NC(=O)c2ccc(F)cc2)c1C(=O)O	94	7	48*	2	103
Cc1cc(C)cc(-c2nnc(SCC(=O)c3ccc4c(c3)OCCO4)o2)c1	111	.	-6	4	100
Cc1cc(/C=C(\C#N)C(=O)Nc2ccc(F)cc2)c(C)n1-c1ccc(N2CCOCC2)c([N+](=O)[O-])c1	101	.	3	1	101
CCOC(=O)CC1CCCCN1Cc1cn(C)nc1-c1ccc2c(c1)OCCO2 (centres undefined)	103	42*	-2	-3	105
Cc1c(N2C(=O)C(=O)/C(=C(/O)c3ccccc3)C2c2ccc(F)cc2)c(=O)n(-c2ccccc2)n1C (centres undefined)	102	0	4	17	112
O=C1CN(C(=O)/C=C/c2cccc(Cl)c2)c2ccccc2N1	.	1	-1	.	.
CC(C)c1ccccc1NC(=O)CC1(CC(=O)O)CCCC1	55	3	.	-25	58
CC(=O)Nc1ccc(C(=O)Nc2nc(-c3ccccn3)cs2)cc1	117	4	34*	-1	102
Cc1ccc(NC(=O)N2CCc3ccccc3C2)c(C)c1	101	.	.	-2	101
CCOc1ccc(N(CC(=O)Nc2ccc(C)c(C)c2)S(=O)(=O)c2c(C)noc2C)cc1	112	.	10	7	134*
Oc1ccc(Br)cc1-c1cc(-c2ccccc2)n[nH]1	109	6	36*	9	102
CCN1CCN(c2cc(C)c3cc(NC(=O)CCC(=O)Nc4ccc(OC)c(OC)c4)ccc3n2)CC1	104	.	.	7	110
CN(CC(=O)Nc1ccc2c(c1)CCC2)CC(=O)Nc1ccccc1Br	100	39*	-1	-2	102
CCOc1cccc(-c2cc(C(=O)N3N=C(C)CC3(O)C(F)F)c3ccccc3n2)c1 (centres undefined)	101	8	0	-2	97
O=c1c(-c2ccccc2)c[nH]n1-c1cccc([N+](=O)[O-])c1	100	.	35*	0	102
CCCCC(C(=O)O)C(C)CC(=O)Nc1nccs1 (centres undefined)	104	-3	.	10	100
COCC(C)n1c(SCc2nc3ccccc3c(=O)[nH]2)nc2ccccc2c1=O (centres undefined)	100	-31	45*	-2	100
SMILES	MEKK3 PB1 HTS	Pf gametocyte	Arbovirus anti	MEKK2 mut-MEK5	MEKK2 WT-MEK5
CCN(Cc1ccncc1)Cc1nc(CC2CC2)no1	106	0	5	-7	91
Cc1c(C(=S)Nc2ccccc2)cnn1-c1ccc([N+](=O)[O-])cc1	92	11	-1	8	4.0*
COC(=O)c1ccccc1NC(=O)CN1CCC(NC(=O)c2ccccc2C)CC1	98	11	83*	4	97
CCOCc1nnc(NC(=O)CS(=O)(=O)c2ccc(C)cc2)s1	80*[inhibitor]	.	.	-10	77
Cc1ccc(CN2CC34C=CC(O3)C(C(=O)NCc3ccc5c(c3)OCO5)C4C2=O)cc1 (centres undefined)	128*	.	1	8	125
COc1ccccc1CNC(=O)CCNC(=O)C1CCN(S(=O)(=O)c2ccccc2)CC1	101	.	.	2	102
